TROY signal inh: TROY signaling inhibition; actives 0.98% (n = 360,000); Q293 LMP1-TROYcd NF-kB luciferase reporter, 4 h; AID 1347056; inhibition, % at 10 µM;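 active = compounds whose plate-normalised and pattern-corrected inhibition of the luciferase reporter signal at the single screening dose is 50% or more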
PAX8 reporter: lowers PAX8-driven luciferase in RMG-I cells | actives 1.2% (n = 360,000) | RMG-I TPO-luciferase reporter, SteadyGlo, 24 h | inhibition, % at 12.6 µM;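 active = mean replicate inhibition at least 60% with every replicate also reaching 60%; inconclusive = only one of the two criteria is met; inactive = mean below 60% and not all replicates reaching 60%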;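 also: luciferase light reporting Pax8 driven TPO promoter activity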
EBV LMP1 NFkB: Epstein-Barr LMP1 NF-kappaB reporter inhibition | LMP1-induced NF-kappaB luciferase reporter cells, luminescence | inhibition, % at 12.5 µM | actives 0.69% (n = 350,000); in the data active = inhibition above about 41%; inconclusive = no clear call, values can overlap the other calls
TWEAK-Fn14 inh: inhibitors of TWEAK-Fn14 interaction signaling. TWEAK-stimulated Fn14 reporter cells, luciferase luminescence, 8 h. actives 2% (n = 360,000). inhibition, % at 10 µM. AID 1159606; in the data active = inhibition above about 50%
EWS-Fli block: inhibitors of EWS/Fli oncoprotein transcriptional activity; A673 NR0B1-luciferase reporter, viability-normalised; inhibition, % at 12.6 µM; actives 0.67% (n = 350,000); AID 651661;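 active = mean inhibition of at least 50% after viability correction, with every replicate also passing that limit; inconclusive = mean reaches 50% but only one of two replicates passes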;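 also: firefly luciferase signal divided by Alamar Blue viability fluorescence both relative to DMSO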
LGR2 inh: inhibitors of bursicon-induced Drosophila LGR2 receptor cAMP signaling; HEK293 LGR2, CRE-luciferase, bursicon-stimulated, 4 h; inhibition, % at 9.99 µM; actives 0.35% (n = 380,000);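 active = drop in luminescence signal, shown as inhibition above about 50% in the replicate tests, limit read from the data, passing the limit was not always enough; inconclusive = probably only some replicates passing the limit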;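 also: agonist challenge used bursicon conditioned medium at about half maximal strength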
Numbers stand for hits; – = inactive; ? = inconclusive; · = not tested or not shown. This is a sample that favours compounds with a hit; in the whole collection about 3.1% have one here.

SMILES	TROY signal inh	PAX8 reporter	EBV LMP1 NFkB	TWEAK-Fn14 inh	EWS-Fli block	LGR2 inh
CCCOc1ccc(N2C(=O)CC(NCCc3ccc(S(N)(=O)=O)cc3)C2=O)cc1 (stereo unspecified)	–	–	–	–	·	·
CN(C)S(=O)(=O)c1ccc(NC(=O)CSc2ncnc3ccccc23)cc1	–	–	–	–	·	–
CCC(=O)N(C)C[C@H]1Oc2cc(Br)ccc2S(=O)(=O)N([C@H](C)CO)C[C@@H]1C	·	·	·	·	–	–
COc1ccc(C(=O)/C=C2/C(=O)Nc3ccccc32)cc1	–	–	–	–	–	–
C[C@H](CO)N1C[C@H](C)[C@H](CN(C)Cc2ccc(-c3ccccc3)cc2)Oc2ncc(C#C[C@@H](C)O)cc2C1=O	·	–	·	·	–	–
N=C1S/C(=C\c2ccccc2)C(=O)N1c1ccc(F)cc1	–	–	67	–	–	–
COc1ccc(CN(C)C(=O)c2ccc(OCC(=O)Nc3cccc(C(F)(F)F)c3)c(OC)c2)cc1	–	–	–	52	–	–
CCOC(=O)/C(=C\c1ccc(OC(F)F)cc1)C1=Nn2c(nnc2-c2ccc(Cl)cc2)SC1	90	·	–	105	·	·
COC(=O)c1ccc(NC(=O)c2cccc(N3C(=O)C4C5C=CC(C6CC56)C4C3=O)c2)cc1 (stereo unspecified)	55	–	–	85	·	–
CCc1nc(Nc2ccc(OC)c(OC)c2)c2nnn(Cc3ccccc3Cl)c2n1	–	·	–	52.2	·	·
COc1ccc(CCC(=O)Nc2cccc(Cl)c2)cc1	–	·	–	–	·	–
C[C@H]1CCCCO[C@H](CN(C)Cc2ccc(C(F)(F)F)cc2)[C@@H](C)CN([C@@H](C)CO)C(=O)c2cc(NC(=O)NC3CCCCC3)ccc2O1	·	–	·	·	–	–
COc1cc(-c2cc(NC(C)=O)c3ncc(-c4ccccc4)n3c2)cc(OC)c1OC	–	–	·	–	–	–
O=C1/C(=C/c2ccccn2)COc2ccccc21	–	–	–	–	–	–
O=C(c1ccccc1F)N1CCN(c2ccc([N+](=O)[O-])c(NCc3cccnc3)c2)CC1	–	–	·	72	–	–
Cc1ccc(C(=O)Nc2ncc3c(Cl)cccc3n2)cc1	–	·	51.2	82.2	·	·
Nc1nnc(-c2cccnc2)s1	–	·	–	–	·	·
CCN(C(=O)COC(=O)c1ccc(S(=O)(=O)N2CCCc3ccccc32)cc1)C1CCS(=O)(=O)C1 (stereo unspecified)	–	97	–	–	–	–
Cc1csc2ncnc(N3CCN(C(=S)Nc4ccc(C(F)(F)F)cc4)CC3)c12	–	–	–	51	–	–
CCc1ccc(-c2nc(CS(=O)CC(=O)NCc3ccccc3)c(C)o2)cc1 (stereo unspecified)	–	–	–	57	–	–
C=CCN(CC=C)C(=S)NC(=O)/C=C/c1ccccc1	–	–	–	–	·	–
Cc1ccc(N=Cc2c(O)c3ccccc3oc2=O)c(C)c1	55	–	–	57	–	·
CC(=O)N(C)C[C@H]1Oc2cc(C#Cc3cccc(F)c3)ccc2S(=O)(=O)N([C@@H](C)CO)C[C@@H]1C	·	·	·	·	–	–
O=C(C[C@H]1C=C[C@H](NC(=O)C2CCOCC2)[C@@H](CO)O1)Nc1ccccc1	·	·	·	·	–	–
COc1ccc(CNc2ccc3c(c2)CCC3)cc1Br	–	–	–	57	–	·
SMILES	TROY signal inh	PAX8 reporter	EBV LMP1 NFkB	TWEAK-Fn14 inh	EWS-Fli block	LGR2 inh
CC(=O)N(C(C)=O)c1ncc2c([nH]c3ccccc32)c1C#N	54	·	–	55	·	–
Cc1ccc(Cl)c(NC(=O)COC(=O)c2ccccc2C(=O)c2ccc(Cl)c([N+](=O)[O-])c2)c1Cl	65	–	73	100	·	–
O=C(Nc1nc(-c2ccccc2)c(-c2ccccc2)s1)c1ccc(S(=O)(=O)N2CCCC2)cc1	–	·	–	–	·	–
C[C@H]1CCCCO[C@H](CN(C)C(=O)Nc2ccc(C(F)(F)F)cc2)[C@@H](C)CN([C@@H](C)CO)C(=O)c2cc(NC(=O)c3ccncc3)ccc2O1	·	93	·	·	–	–
COc1cc(/C=C/C(=O)c2ccc3c(c2)OCCO3)cc(OC)c1OC	–	–	–	67	–	–
O=C(C[C@H]1C=C[C@H](NC(=O)Cc2ccccn2)[C@H](CO)O1)NCCCN1CCOCC1	·	–	·	·	–	–
CCc1ccc(C(=O)Cn2ncc(Cl)c(Cl)c2=O)cc1	–	·	–	79.1	·	·
C=CCOn1c(=O)c(C)[n+]([O-])c2ccccc21	–	·	–	–	·	·
CCC(=O)N(C)C[C@@H]1Oc2ncc(-c3ccc(F)cc3)cc2C(=O)N([C@@H](C)CO)C[C@@H]1C	·	·	·	·	–	–
C[C@H](CO)N1C[C@H](C)[C@H](CN(C)Cc2ccccc2)OCCCC[C@H](C)Oc2ccc(NC(=O)Nc3ccc4c(c3)OCO4)cc2C1=O	·	–	·	·	–	–
CC(C)C#Cc1ccc2c(c1)O[C@@H](CN(C)Cc1ccccc1)[C@@H](C)CN([C@H](C)CO)S2(=O)=O	·	·	·	·	–	–
COc1cccc(-n2nnnc2S(C)(=O)=O)c1	–	·	90	–	·	·
C[C@H](CO)N1C[C@H](C)[C@@H](CN(C)C(=O)c2cnccn2)Oc2ncc(C#CCC3CCCC3)cc2C1=O	·	·	·	·	–	–
COc1cccc(-c2ccc([C@@H]3[C@H]4CN(C(=O)C5CCCCC5)CC(=O)N4[C@H]3CO)cc2)c1	·	–	·	·	–	–
COc1ccc(NC(=O)N[C@@H]2CC[C@@H](CC(=O)NC3CCCCC3)O[C@H]2CO)cc1	·	–	·	·	–	–
N#C[C@@H]1[C@@H](c2ccc(C#CCC3CCCC3)cc2)[C@H](CO)N1C(=O)c1ccccn1	·	–	·	·	–	–
C[C@@H]1CN([C@@H](C)CO)C(=O)Cc2cc(NC(=O)c3ccncc3)ccc2O[C@@H]1CN(C)S(=O)(=O)c1ccc(Cl)cc1	·	–	·	·	–	–
COc1ccc(N(CC(=O)Nc2ccc3c(c2)OCCO3)S(=O)(=O)c2cccnc2)cc1	–	·	–	57.1	·	·
CCCN1[C@@H]2c3ccc(-c4ccccc4OC)c(=O)n3C[C@@H]2[C@@H](CO)[C@@H]1C(=O)N(C)C	·	·	·	·	–	–
CC(=O)Nc1ccc(OCC(O)CNC(C)C)cc1 (stereo unspecified)	–	–	51	–	–	–
c1ccc(Nc2nnc(-c3cccnc3)s2)cc1	–	–	–	51	–	–
COc1cccc(OC)c1C(=O)NCCc1ccccc1	–	–	–	–	–	–
COC(=O)c1ccc(CNC(=O)c2ccc3c(c2)OCCO3)cc1	–	–	–	79	–	–
Cc1ccc(-c2ccc3c(c2)O[C@@H](CN(C)Cc2ccccn2)[C@@H](C)CN([C@@H](C)CO)S3(=O)=O)cc1	·	·	·	·	–	–
COc1cccc(/C=N/Nc2snc(SC)c2C#N)c1O	–	–	–	75.3	–	–
O=C(N[C@H]1C/C=C\C[C@@H](CC(=O)N(CCO)Cc2ccccc2)C(=O)NC[C@H](c2ccccc2)OC1=O)OCC1c2ccccc2-c2ccccc21	–	–	–	51	–	·
N#CCCn1cc(C(=O)Nc2ccccn2)c(-c2ccccc2)n1	–	–	69	–	–	–

Screening results from PubChem.
